Results as given in PubChem BioAssay (Tox21).
Unmarked numbers belong to inactive results. Records with an inconclusive call do not appear. Where a call stands in place of a potency, no number is given. The source made the active and inactive calls. Unless noted, calls follow the shape of the dose curve; as a rule, active = well fitted curve in the direction sought with a large enough effect in the repeat runs; inconclusive = weak or mixed curves; inactive = no such curve, though single readings can be large; an effect the other way counts as inactive or inconclusive.

How the values were obtained:
[1] = qHTS assay to identify small molecule agonists of the hypoxia (HIF-1) signaling pathway - cell viability counter screen (AID 1224844; calls by dose curve; also: nearly all actives have a fitted effect of over 50% in size)
How it was run: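 HRE-bla ME-180; 0.5% dFBS; cpd 17 h, 37C, 5% CO2; CellTiter-Glo lum., 30 min RT, post-FRET read, same wells.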

[2] = qHTS assay to identify small molecule agonists of the hypoxia (HIF-1) signaling pathway (AID 1224846; active = well fitted activation curve with a large enough effect in the signal ratio in the repeat runs, not every such curve was filed as active; the % refers to the signal ratio)
How it was run: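 Reporter induction in HRE-bla ME-180 cells is taken as agonism: cells sit 5 hrs after plating, receive compounds or DMSO only, incubate 17 hrs at 37C under 5% CO2, and are loaded with CCF4-AM for beta-lactamase FRET measurement.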

[3] = qHTS assay to identify small molecule agonists of H2AX - cell viability counter screen (AID 1224847; calls by dose curve; also: nearly all actives have a fitted effect of over 30% in size; also: potency is read from the fitted curve at half-maximal effect)
How it was run: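 For this counter screen, overnight-attached CHO-K1 cells received test compounds (15 concentrations, 0.76% DMSO final); 3 hr later at 37C, CellTiter-Glo reagent was added and luminescence recorded after 30 min at room temperature.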

[4] = qHTS assay to identify small molecule antagonists of the estrogen related receptor (ERR) signaling pathway from Tox21 library (AID 1224848); also: nearly all actives have a fitted effect of over 50% in size; also: potency is read from the fitted curve at half-maximal effect
How it was run: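 Compounds dissolved in DMSO are pin-transferred onto ERR reporter cells (2,000 per well) that have settled for 6 h at 37 C. Plates then incubate 18 h at 37 C before ONE-Glo luciferase reagent and a luminescence read 30 min later.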

[5] = qHTS assay to identify small molecule agonists of the estrogen related receptor (ERR) signaling pathway from Tox21 library (AID 1224849; calls by dose curve; also: nearly all actives have a fitted effect of over 15% in size); settings: ERR reporter cell line, ONE-Glo luciferase, 18 h
How it was run: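 Tox21 compounds tested for ERR agonism in an NTP reporter cell line: 18 h treatment at 37 C, then ONE-Glo luminescence.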

[6] = qHTS RealTime-Glo MT Cell Viability Assay in HEK293 cells - 32 hour (AID 1224868); also: top concentration of the series differs between compounds; nearly all actives have a fitted effect of over 50% in size
How it was run: (§1)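 HEK293 cells seeded with NanoLuc/prosubstrate reagent, rested 5 h at 37 C, then dosed and kept at 37 C up to 40 h. Nonlytic real-time luminescence from viable cells read at 0, 8, 16, 24, 32 and 40 h.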

[7] = A CellTox Green Cytotoxicity Assay to monitor cytotoxicity in HEK293 cells - 0 hour (AID 1224869); also: nearly all actives have a fitted effect of over 50% in size
How it was run: (§2)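 Tox21 screen in HEK293: membrane-impermeant cyanine dye fluoresces on binding dead-cell DNA; compound pinned 5 h post-seeding, plates held at 37 C, signal read repeatedly through 40 h.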

[8] = qHTS RealTime-Glo MT Cell Viability Assay in HepG2 cells - 40 hour (AID 1224870); also: nearly all actives have a fitted effect of over 50% in size
How it was run: (§3)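 HepG2 cells (600/well) mixed with RealTime-Glo MT reagent, settled 5 h at 37 C/5% CO2 before compound addition. Nonlytic NanoLuc luminescence from viable-cell prosubstrate reduction read repeatedly during 40 h treatment at 37 C.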

[9] = A CellTox Green Cytotoxicity Assay to monitor cytotoxicity in HEK293 cells - 40 hour (AID 1224871); also: nearly all actives have a fitted effect of over 45% in size
How it was run: as §2

[10] = qHTS RealTime-Glo MT Cell Viability Assay in HEK293 cells - 16 hour (AID 1224872)
How it was run: as §1

[11] = qHTS RealTime-Glo MT Cell Viability Assay in HepG2 cells - 8 hour (AID 1224873); also: nearly all actives have a fitted effect of over 55% in size
How it was run: as §3

[12] = qHTS RealTime-Glo MT Cell Viability Assay in HEK293 cells - 40 hour (AID 1224874); settings: RealTime-Glo luminescence; max response: stronger effect = lower value; also: nearly all actives have a fitted effect of over 50% in size
How it was run: (§4)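 HEK293 + NanoLuc + prosubstrate, 600 cells/well; 5 h, 37 C/5% CO2; compound 23 nL in DMSO by pintool; 37 C; luminescence read at 0, 8, 16, 24, 32 and 40 h time points.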

[13] = A CellTox Green Cytotoxicity Assay to monitor cytotoxicity in HEK293 cells - 24 hour (AID 1224875); also: nearly all actives have a fitted effect of over 45% in size
How it was run: as §2

[14] = A CellTox Green Cytotoxicity Assay to monitor cytotoxicity in HepG2 cells - 16 hour (AID 1224876); also: nearly all actives have a fitted effect of over 45% in size
How it was run: (§5)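 Measurements at 0, 8, 16, 24, 32 and 40 h of treatment captured CellTox Green fluorescence in HepG2 cells that had been co-plated with reagent and preincubated 5 h at 37 C/5% CO2.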

[15] = qHTS RealTime-Glo MT Cell Viability Assay in HepG2 cells - 32 hour (AID 1224877); also: nearly all actives have a fitted effect of over 55% in size
How it was run: (§6)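 HepG2 cells (600/well) were dispensed with RealTime-Glo reagents, incubated 5 h at 37 °C, then treated with compounds in DMSO for up to 40 h. Nonlytic NanoLuc luminescence reflecting viable cells was read at each stated time point.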

[16] = A CellTox Green Cytotoxicity Assay to monitor cytotoxicity in HepG2 cells - 24 hour (AID 1224878); also: nearly all actives have a fitted effect of over 45% in size
How it was run: as §5

[17] = A CellTox Green Cytotoxicity Assay to monitor cytotoxicity in HepG2 cells - 40 hour (AID 1224879); also: nearly all actives have a fitted effect of over 40% in size
How it was run: as §5

[18] = qHTS RealTime-Glo MT Cell Viability Assay in HEK293 cells - 0 hour (AID 1224880)
How it was run: as §4

[19] = qHTS RealTime-Glo MT Cell Viability Assay in HepG2 cells - 24 hour (AID 1224867); also: nearly all actives have a fitted effect of over 50% in size
How it was run: as §6

| Compound | Potency [1] | Potency [2] | Potency [3] | Potency [4] | activity change, positive = activation ([5]; at 42.5 µM (top of the series)) | Potency [6] | Potency [7] | Potency [8] | Potency [9] | Potency [10] | Potency [11] | max response [12] | Potency [13] | Potency [14] | Potency [15] | Potency [16] | Potency [17] | Potency [18] | Potency [19] | activity change, positive = activation ([5]; at 92.4 µM (top of the series)) |
| --- | --- | --- | --- | --- | --- | --- | --- | --- | --- | --- | --- | --- | --- | --- | --- | --- | --- | --- | --- | --- |
| CC(=O)Oc1cc2c(s1)CCN(C(C(=O)C1CC1)c1ccccc1F)C2 (stereo not given) | inactive | inactive | inactive | inactive | -6.5% | inactive | inactive | inactive | inactive | inactive | inactive | -4.77% | inactive | inactive | inactive | inactive | inactive | inactive | – | – |
| Oc1cc(Cl)cc(Cl)c1Cl | inactive | inactive | 51.7 µM (active) | – | – | – | inactive | – | – | – | inactive | – | – | inactive | inactive | inactive | inactive | inactive | inactive | – |
| CCN(CC)c1ccc2c(-c3ccc(S(=O)(=O)O)cc3S(=O)(=O)[O-])c3ccc(=[N+](CC)CC)cc-3oc2c1 | inactive | inactive | 20.7 µM (active) | 35.5 µM (active) | – | inactive | inactive | inactive | – | inactive | inactive | -15.9% | inactive | inactive | inactive | inactive | inactive | inactive | inactive | -38.9% |
| O=C(/C=C/c1ccc(O)c(O)c1)O[C@@H](C(=O)O)[C@@H](OC(=O)/C=C/c1ccc(O)c(O)c1)C(=O)O | inactive | inactive | inactive | – | – | inactive | inactive | – | inactive | inactive | inactive | 1.33% | inactive | inactive | inactive | inactive | inactive | inactive | inactive | – |
| NC(=S)NC(N)=S | inactive | inactive | inactive | – | – | inactive | inactive | – | – | inactive | inactive | -1.4% | inactive | inactive | inactive | inactive | inactive | inactive | inactive | – |
| CC(C)CCOC(=O)/C=C/c1ccccc1 | inactive | inactive | inactive | – | – | inactive | inactive | inactive | inactive | inactive | – | -4.61% | inactive | inactive | inactive | inactive | inactive | inactive | – | – |
| O=[N+]([O-])c1cccc(C(F)(F)F)c1 | inactive | inactive | inactive | – | – | inactive | inactive | inactive | inactive | inactive | inactive | 7.87% | inactive | inactive | inactive | inactive | inactive | inactive | inactive | – |
| c1cnccn1 | inactive | inactive | inactive | – | – | inactive | inactive | – | inactive | inactive | – | 2.57% | inactive | inactive | inactive | inactive | inactive | – | inactive | – |
| C=C(C)C(=O)OCCCCCCCCCC | inactive | inactive | inactive | inactive | – | inactive | inactive | inactive | – | inactive | inactive | 14.3% | – | – | inactive | inactive | inactive | – | inactive | 2.01% |
| C1CCC(SSC2CCCCC2)CC1 | inactive | inactive | inactive | inactive | – | inactive | inactive | inactive | inactive | inactive | inactive | -7.62% | inactive | – | inactive | inactive | inactive | inactive | – | 5.57% |
| CCOC(=O)NNc1ccc(N(CC)CC(C)O)nn1 (stereo not given) | inactive | inactive | inactive | inactive | 0.457% | inactive | inactive | inactive | inactive | inactive | inactive | 7.18% | inactive | inactive | inactive | inactive | inactive | inactive | – | – |
| COc1cccc(OC)c1C(=O)O | inactive | inactive | inactive | – | – | inactive | inactive | inactive | – | inactive | inactive | 0.328% | – | inactive | inactive | inactive | inactive | – | inactive | – |
| CCCCCCCCCCOC(=O)c1ccccc1C(=O)OCCCCCCCC | inactive | inactive | inactive | – | – | inactive | inactive | inactive | – | inactive | inactive | 1.51% | inactive | inactive | inactive | inactive | inactive | inactive | inactive | – |
| CCCCOC(=O)CO | inactive | inactive | inactive | – | – | inactive | inactive | inactive | inactive | inactive | inactive | -0.491% | inactive | inactive | inactive | inactive | – | inactive | inactive | – |
